Bioassay records (PubChem)
AMA1-RON2 inh – inhibitors of Plasmodium falciparum AMA1-RON2 interaction | AID 720542 | 0.2% of 360,000 active | Potency, µM (series often up to 58.2 µM), hits mostly inhibitors | AlphaScreen AMA1-biotinylated RON2 peptide binding; also: nearly all actives have a fitted effect of over 45% in size
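AMA1 (3D7) with his tag at 25 nM final met compounds first, then biotinylated RON2 peptide at 25 nM; detection used donor plus acceptor beads, 10 µg/mL apiece, read by AlphaScreen after 30 min at room temperature.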
Pf growth 96h – P. falciparum growth inhibition at 96 hours; AID 504834; 6.9% of 320,000 active; Potency, µM (doses to about 28.7 µM), actives largely listed as inhibitors; P. falciparum luciferase reporter growth, 96 h
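Parasite growth measured via integrated firefly luciferase reporter in P. falciparum. Infected erythrocytes at 2% hematocrit, 0.05% parasitemia final were treated 96 hours at 37 C under 5% CO2, and luminescence was read.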
Pf growth 48h – inhibits P. falciparum growth in the first generation, 48 h | 5.9% of 310,000 active | Potency, µM (doses to about 28.7 µM), hits mostly inhibitors | P. falciparum luciferase growth in erythrocytes, 48 h
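First compound was added to culture medium, then infected red cells at 0.1% parasitemia and 2% hematocrit (final). After incubation at 37 C under 5% CO2, luciferase detection reagent was dispensed and light output recorded.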
NS1 inh – blocks influenza NS1 protein function; Potency, µM (doses to about 46.1 µM); 0.4% of 270,000 active; AID 2326; calls by dose curve; also: actives are rising curves; nearly all actives have a fitted effect of over 50% in size
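Read-out: OD600 growth recovery of NS1-expressing budding yeast. Cells grown overnight at 30C in -URA glucose medium, washed, resuspended and diluted 1:100 in 2% galactose assay medium, pH 6.0. Same strain lacking NS1 served as positive control.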
Sm TGR block – S. mansoni TGR enzyme inhibition; purified TGR, DTNB reduction, TNB absorbance 405 nm; Potency, µM (top dose mostly 114 µM), actives largely listed as inhibitors; 3% of 360,000 active; AID 485364; also: nearly all actives have a fitted effect of over 60% in size
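Kinetic colorimetric format: TGR-catalysed, NADPH-driven DTNB reduction monitored via TNB absorbance. Enzyme dispensed at 20 nM; compound exposure 15 min at room temperature before reaction start.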
A number is an active result; [ ] = dose if it differs, or a comment. This is a sample that favours compounds with a hit; in the whole collection about 11% have one here. Unless noted, calls follow the shape of the dose curve; as a rule, active = well fitted curve in the direction sought with a large enough effect; inconclusive = small, poorly fitted or top-dose-only effect, or another doubt; inactive = no such curve, though single readings can be large; an effect the other way counts as inactive or inconclusive.

What do the screens show for `COc1cc(OC)c(NC(=O)C(=O)CC(=O)c2ccc(C)cc2C)cc1Cl`?
AMA1-RON2 inh: inactive; Pf growth 96h: 3.3µM; Pf growth 48h: inconclusive; Sm TGR block: inactive

What do the screens show for `CSCCC(NC(=O)c1cccc([N+](=O)[O-])c1)C(=O)OCC(=O)N1CCCC1=O` (stereo not given)?
AMA1-RON2 inh: inactive; Pf growth 96h: inactive; Pf growth 48h: inactive; Sm TGR block: inactive

Results for O=C1C2C3C=CC(C3)C2C(=O)N1c1nc2ccccc2s1 (stereo not given) ?
AMA1-RON2 inh: inactive; Pf growth 96h: 8.3µM; Pf growth 48h: inactive; NS1 inh: inactive; Sm TGR block: inactive

What do the screens show for `CC(NC(=O)c1ccc(S(C)(=O)=O)cc1)c1cccc2ccccc12` (stereo not given)?
AMA1-RON2 inh: inactive; Pf growth 96h: inactive; Pf growth 48h: inconclusive; NS1 inh: inactive; Sm TGR block: inactive

How did CCc1ccc(NC(=O)NCCN2CCN(c3ccc(OC)cc3)CC2)cc1 do in these assays?
AMA1-RON2 inh: inactive; Pf growth 96h: 13µM; Pf growth 48h: inactive[0.00184 µM]; NS1 inh: inactive; Sm TGR block: inactive

How did O=C(Nc1nc2ccccc2[nH]1)c1cccs1 do in these assays?
AMA1-RON2 inh: inactive; Pf growth 96h: 0.47µM; Pf growth 48h: inactive; Sm TGR block: inactive

How did COc1cn(CC(=O)Nc2ccccc2)c(CN2CCCCC2)cc1=O do in these assays?
Sm TGR block: inactive

What do the screens show for `COc1ccc2[nH]c3c(c2c1)CCN1C(=O)C(CC(=O)NCCCn2ccnc2)C[C@H](C(=O)N2CCCCC2)[C@@]31C` (stereo not given in full)?
AMA1-RON2 inh: inactive

How did CCCCN(CC)C(=O)c1cc2cc3ccc(OC)cc3nc2o1 do in these assays?
AMA1-RON2 inh: inactive; Pf growth 96h: 5.22µM; Pf growth 48h: 11.7µM; NS1 inh: inactive; Sm TGR block: inactive

What do the screens show for `CCCSc1nc(O)c(C2OC(=O)c3c2ccc(OC)c3OC)c(=O)n1-c1ccccc1` (stereo not given)?
AMA1-RON2 inh: inactive; Pf growth 96h: inactive; NS1 inh: inactive; Sm TGR block: 11µM

How did COc1ccc(NC(=O)c2sc3nc(N4CCOCC4)c4c(c3c2N)CC(C)(C)OC4)cc1 do in these assays?
AMA1-RON2 inh: inactive; Pf growth 96h: inconclusive; Pf growth 48h: inactive; NS1 inh: inactive; Sm TGR block: inactive

Results for COc1ccc(CN(C(=O)CN2C(=O)C(C)Oc3ccccc32)C2CCCC2)c(OC)c1 (stereo not given) ?
AMA1-RON2 inh: inactive; Pf growth 96h: 8.3µM; Pf growth 48h: 4.7µM; NS1 inh: inactive; Sm TGR block: inactive

What do the screens show for `Cc1ccc(N(C(=O)Cn2nnc3ccccc32)C(C(=O)NCc2ccco2)c2ccc(C)o2)cc1` (stereo not given)?
AMA1-RON2 inh: inactive; Pf growth 96h: inconclusive; Pf growth 48h: 13.1µM; NS1 inh: inactive; Sm TGR block: inconclusive

Results for COc1ccc(S(=O)(=O)N(CC(=O)NCc2ccncc2)Cc2ccccc2)cc1 ?
AMA1-RON2 inh: inactive; Pf growth 96h: 5.2µM; Pf growth 48h: inconclusive; NS1 inh: inactive; Sm TGR block: inactive

How did Cc1ccc(-c2nnn(CC(=O)O)n2)cc1 do in these assays?
AMA1-RON2 inh: inactive; Pf growth 96h: inactive; Pf growth 48h: inactive; NS1 inh: inactive; Sm TGR block: inactive

How did CCC(=O)N1CCc2cc(S(=O)(=O)NC(CC(C)C)C(=O)NCc3ccc(F)cc3)ccc21 (stereo not given) do in these assays?
Sm TGR block: inactive

How did O=C(C1CCN(C2CC(=O)N(c3ccc(Cl)cc3)C2=O)CC1)N1CCOCC1 (stereo not given) do in these assays?
AMA1-RON2 inh: inactive; Pf growth 48h: inactive; NS1 inh: inactive; Sm TGR block: 14µM

How did CC(=O)c1cccc(N(CC(=O)N2CCCCC2)S(C)(=O)=O)c1 do in these assays?
AMA1-RON2 inh: inactive; Pf growth 96h: inconclusive; NS1 inh: inactive; Sm TGR block: inactive

Results for CSc1oc(-c2ccco2)nc1S(=O)(=O)c1ccc(Br)cc1 ?
AMA1-RON2 inh: inactive; Pf growth 96h: inconclusive; Pf growth 48h: inconclusive; NS1 inh: inactive; Sm TGR block: 50µM

How did COC(=O)Cc1ccc(NC(=S)N2CCC(Cc3ccccc3)CC2)cc1 do in these assays?
AMA1-RON2 inh: inactive; Pf growth 96h: inactive; Pf growth 48h: inactive; NS1 inh: inactive; Sm TGR block: inactive

Results for OC(c1ccc(Cl)cc1)c1ncc(-c2cccc(F)c2)[nH]1 (stereo not given) ?
AMA1-RON2 inh: inactive

What do the screens show for `O=c1c(/C=N\NS(=O)(=O)c2ccccc2)coc2ccc(Cl)cc12`?
AMA1-RON2 inh: inactive; Pf growth 96h: inactive; Pf growth 48h: inactive; NS1 inh: inactive; Sm TGR block: inconclusive

What do the screens show for `CCN(CC)c1c2c(c(C#N)c3nc4ccccc4n13)CCC2`?
AMA1-RON2 inh: inactive; Pf growth 96h: inconclusive; Pf growth 48h: inconclusive; NS1 inh: inactive; Sm TGR block: inactive

What do the screens show for `CS(=O)(=O)c1ccc2nc(NC(=O)CN3C(=O)NC4(CCCC4)C3=O)sc2c1`?
AMA1-RON2 inh: inactive; Pf growth 96h: inactive; Pf growth 48h: inactive; NS1 inh: inactive; Sm TGR block: inactive

What do the screens show for `COC(=O)C1=CN(c2ccc(OC)cc2)C=C(C(=O)OC)C1c1ccc(C)c([N+](=O)[O-])c1`?
AMA1-RON2 inh: inactive; Pf growth 96h: inactive; Pf growth 48h: 13.1µM; NS1 inh: inconclusive; Sm TGR block: inactive

What do the screens show for `O=C(CCCOc1ccc(Cl)cc1)NC1CCCCC1`?
AMA1-RON2 inh: inactive; Pf growth 96h: inactive; Pf growth 48h: inconclusive; NS1 inh: inactive; Sm TGR block: inactive

How did CCOC(=O)/C=C/C(=O)Nc1cc(S(=O)(=O)Nc2ccc(OC)cc2)ccc1N1CCOCC1 do in these assays?
AMA1-RON2 inh: inactive; Pf growth 96h: inconclusive; Pf growth 48h: inconclusive; Sm TGR block: 32µM

Results for CS(=O)(=O)c1cnc(-c2ccccc2)nc1Oc1ccc(Cl)cc1 ?
AMA1-RON2 inh: inactive; Pf growth 96h: inactive; Pf growth 48h: inactive; NS1 inh: inactive; Sm TGR block: inactive

Results for Cc1cc(C)c(S(=O)(=O)N2CCN(C(=O)CC(C)n3nc(C)nc3C)CC2)c(C)c1 (stereo not given) ?
AMA1-RON2 inh: inactive

Results for C=CCn1c(SCC(=O)NC2(C#N)CCCCC2)nnc1-c1ccncc1 ?
AMA1-RON2 inh: inactive; Pf growth 96h: inactive; Pf growth 48h: inactive; Sm TGR block: inactive

How did COc1ccc(C)cc1S(=O)(=O)N(CC(=O)NC1CCCC1)c1ccc(F)cc1 do in these assays?
AMA1-RON2 inh: inactive; Pf growth 96h: 9.3µM; Pf growth 48h: inactive; NS1 inh: inactive; Sm TGR block: inactive

How did COC(=O)C1=C(C)N(CCc2cc(OC)c(OC)c(OC)c2)C(=O)N[C@H]1c1ccc(Br)cc1 do in these assays?
Pf growth 96h: 10µM; Pf growth 48h: 13µM; NS1 inh: inactive; Sm TGR block: inactive

Results for COc1ccc(NC(=S)NC(=O)c2ccc(Br)o2)cc1 ?
AMA1-RON2 inh: inactive; Pf growth 96h: inactive; Pf growth 48h: inactive; NS1 inh: inactive; Sm TGR block: 8.9µM
